Test results as given in PubChem BioAssay (Tox21).
Results filed as inconclusive are left out. Values without a mark were called inactive. The call rests on the fitted dose curve.

Assay: qHTS assay to identify small molecule antagonists of the estrogen receptor alpha (ER-alpha) signaling pathway - cell viability counter screen (AID 743074);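 further: HEK293 cells carrying ER-alpha-UAS-bla reporter stimulated with 17beta-estradiol; nearly all actives have a fitted effect of over 45% in size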
Conditions: ERalpha-bla HEK293 viability, CellTiter-Glo luminescence, 18 h; series mostly up to 69.4 µM; activity, negative = cytotoxicity: at the top concentration
On the % scale 0 is the no-effect control and ±100 the full control effect.

| SMILES | activity, negative = cytotoxicity [%] |
| --- | --- |
| CCCC(=O)Nc1ncnc2c1ncn2[C@@H]1O[C@@H]2COP(=O)(O)O[C@H]2[C@H]1OC(=O)CCC | -19.4 |
| CN(CCO)CC(O)Cn1cnc2c1c(=O)n(C)c(=O)n2C (stereo not drawn) (tested in a mixture with another compound) | -7.84 |
| CCOC(=O)[C@H](CCc1ccccc1)N[C@H]1CCCN2CCC[C@@H](C(=O)O)N2C1=O | 16.5 |
| C[C@]12CC[C@@H]3c4ccc(OS(=O)(=O)O)cc4CC[C@H]3[C@@H]1CCC2=O | -13.3 |
| CS(=O)(=O)OCCCNCCCOS(C)(=O)=O | -9 |
| CN=C(NC)NCc1ccccc1 | 17.5 |
| CC1(C)S[C@@H]2[C@H](NC(=O)C(C(=O)Oc3ccc4c(c3)CCC4)c3ccccc3)C(=O)N2[C@H]1C(=O)O (stereo partly drawn) | -3.66 |
| CS(=O)(=O)NC(=O)CCC/C=C\C[C@H]1C(=O)C[C@@H](O)[C@@H]1/C=C/[C@H](O)COc1ccccc1 | 27.4 |
